FBA Mtb inh: Mtb fructose-bisphosphate aldolase inhibition; purified M. tuberculosis FBA, fluorescence read-out; P9WQA3; AID 588726; inhibition, % at 1 µM; 2.3% of 360,000 active; in the data active = inhibition above about 27%;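 also: 0% = vehicle and 100% = reference inhibitor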
Mtb BioA inh: BioA (M. tuberculosis) enzyme inhibition; purified M. tuberculosis BioA enzyme, plate reader; inhibition, % at 9.99 µM; 0.096% of 360,000 active; in the data active = inhibition above about 40%
FadD28 FP inh: inhibitors of Mycobacterium tuberculosis FadD28 bisubstrate binding | 0.22% of 360,000 active | AID 588549 | inhibition, % at 12.5 µM | FadD28 bisubstrate probe binding, fluorescence polarization; in the data active = inhibition above about 8.5%, passing the limit was not always enough
GDH-TPI inh: inhibits GDH-TPI coupling enzymes, artifact for Mtb FBA screen | inhibition, % at 4.8 µM | 1.2% of 360,000 active | GDH-TPI coupled enzyme counterscreen, NADH absorbance; in the data active = inhibition above about 30%;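 also: 0% = DMSO wells and 100% = wells lacking the enzyme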
Rv3671c protease: Rv3671c (M. tuberculosis) protease inhibition; inhibition, % at 5.96 µM; AID 2606; 0.048% of 320,000 active; in the data active = inhibition above about 38%;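 also: extracellular domain of Rv3671c used as enzyme; 0% = enzyme with DMSO and 100% = no enzyme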
Target sequence (P9WHR9 whole entry, looked up, the tested form may be a part): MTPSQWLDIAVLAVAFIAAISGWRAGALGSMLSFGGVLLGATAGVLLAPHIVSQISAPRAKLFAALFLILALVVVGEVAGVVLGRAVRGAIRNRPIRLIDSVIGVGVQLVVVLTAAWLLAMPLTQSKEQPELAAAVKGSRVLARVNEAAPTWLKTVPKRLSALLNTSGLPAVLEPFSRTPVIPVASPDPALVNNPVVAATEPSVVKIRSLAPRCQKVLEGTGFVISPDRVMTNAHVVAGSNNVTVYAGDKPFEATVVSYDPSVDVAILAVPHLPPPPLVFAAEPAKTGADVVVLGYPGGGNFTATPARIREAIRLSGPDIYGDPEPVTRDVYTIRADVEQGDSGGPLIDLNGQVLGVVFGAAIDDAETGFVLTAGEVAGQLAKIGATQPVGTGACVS
Starred values were filed as active, the others as inactive; ? = inconclusive; / = no result shown; + = active, no number. Only some compounds are listed: those with a hit (about 3% of all), similar ones and a draw of the others.

SMILES	FBA Mtb inh	Mtb BioA inh	FadD28 FP inh	GDH-TPI inh	Rv3671c protease
COc1ccc(C#Cc2ccc3c(c2)O[C@@H](CN(C)C(C)=O)[C@@H](C)CN([C@H](C)CO)S3(=O)=O)cc1	/	-6	/	/	/
Cc1ccccc1Cc1c(C)nc2nc(SCC(=O)NCc3ccco3)nn2c1C	-3	27	-4	3	2
CO[C@H]1CN(C)C(=O)c2cc(NC(C)=O)ccc2OC[C@H](C)N(CCC(F)(F)F)C[C@H]1C	/	-2	/	/	/
Cc1noc(/C=C/c2ccco2)c1S(=O)(=O)N1CCC(C(=O)NCc2ccco2)CC1	1	-2	-4	34*	-7
Cc1nn(-c2ccc(F)cc2)c(Cl)c1/C=N/NC(=O)c1cccs1	1	/	-1	16	-13
CCOC(=O)Cc1c(C)nc2c(-c3ccccc3)c(C)[nH]n2c1=O	23	-1	0	9	4
Cc1c(CCC(=O)O)c(=O)n2c([nH]c3ccccc32)c1C#N	+	-1	-1	9	7
COc1ccccc1C1CC(c2ccc(NS(C)(=O)=O)cc2)=NN1C(=O)c1ccccc1 (stereo unspecified)	-12	/	-8	9	-13
CCOc1ccc(-c2c(C(=O)N/N=C/c3c[nH]c4ccccc34)nnn2-c2nonc2N)cc1	-2	2	-2	40*	28
CC(=O)c1ccc(Nc2nc(C(N)CC(C)C)cs2)cc1 (stereo unspecified)	7	7	-1	32*	/
CCC(=O)N1C[C@H](O)COC[C@H]2O[C@H](CC(=O)NCc3cc(F)cc(F)c3)CC[C@@H]21	/	-7	/	/	/
COc1cc(/C=C/C(=O)Nc2ccc(C(C)=O)cc2)cc(OC)c1OC	1	/	-12	45*	-9
CN(C)c1ccc(-c2nnc(-c3cccs3)o2)cc1	21	/	-4	21	3
Cc1cc(C)c2c(N)c(C(=O)c3ccccc3)oc2n1	5	2	0	8	3
Cc1cccn2c(=O)c3cc(C(=O)NCc4ccco4)c(=N)n(C4CCCCC4)c3nc12	85*	0	-6	1	3
Cc1cc(=O)oc(C)c1C(=O)NCCCN1CCN(c2ccc(F)cc2)CC1	-2	/	2	40*	4
CCCCCCCCCCCCCCCC(=O)OC(CC(=O)O)C[N+](C)(C)C (stereo unspecified)	2	18	17*	0	-5
COc1ccc(/C=C(/NC(=O)c2ccc(Br)o2)C(=O)Nc2cccc(C(=O)O)c2)cc1	3	0	0	34*	/
Cc1c(C#N)c(=O)oc2ccc3ccccc3c12	115*	-2	0	6	1
CO[C@@H]1CN(C)C(=O)c2ccc(NC(=O)C3CC3)cc2OC[C@@H](C)N(C(=O)CN2CCOCC2)C[C@@H]1C	/	-3	/	/	/
Cc1cc(C)nc(N/N=C/c2ccco2)n1	-2	-2	-1	31*	-3
O=C(CCSc1nc(-c2ccco2)cc(C(F)(F)F)n1)NCC1CCCO1 (stereo unspecified)	-1	0	-1	33*	-2
CC1CCC/C(=C\c2ccc(O)cc2)C1=O (stereo unspecified)	0	-1	-2	32*	-2
O=C1c2cccc3cccc(c23)C(=O)N1CC1CCN(CC(O)COc2ccc3ccccc3c2)CC1 (stereo unspecified)	5	-2	-2	42*	-7
Cc1ccc(CSCCNC(=O)c2ccc(Cl)c(S(=O)(=O)N3CCOCC3)c2)cc1	4	10	34*	4	-17
SMILES	FBA Mtb inh	Mtb BioA inh	FadD28 FP inh	GDH-TPI inh	Rv3671c protease
O=C(/C=C/Nc1cccc(C(F)(F)F)c1)c1ccco1	0	/	0	7	-1
CC(/C=C1\SC(=S)N(NS(=O)(=O)c2ccccc2)C1=O)=C\c1ccccc1	10	2	?	10	4
CN(C(=O)CCN1C(=O)/C(=C/c2ccccc2)SC1=S)C1CCS(=O)(=O)C1 (stereo unspecified)	-1	0	-2	5	-4
COCCn1c(-c2ccc(OC)cc2)c(-c2ccc(OC)cc2)oc1=O	131*	7	-3	-3	-5
CN1C(=O)c2cc(NC(=O)Nc3ccccc3Cl)ccc2OC[C@H]2O[C@H](CC(=O)NCCCN3CCOCC3)CC[C@@H]21	/	1	/	/	/
CC(=O)c1cccc(CN2CCC(CO)(CCCc3ccccc3)CC2)c1	139*	/	-5	11	1
O=C(NCC(=O)N(Cc1cccs1)C(C(=O)NC1CCCCC1)c1ccncc1)c1ccco1 (stereo unspecified)	-4	-3	-1	-2	-4
COc1ccc(CNC(=O)c2ccc(Cl)c(S(=O)(=O)N3CCCCCC3)c2)cc1	-4	-1	8.7*	9	/
COc1cc(/C=C(/C#N)C(=O)Nc2ccccc2)ccc1OCc1ccc(C(=O)O)cc1	4	/	-4	17	9
CCCCCCCCCCCCCCCCCCNc1ccn(C2OC(COP(=O)(O)OCC3OC(n4cc(F)c(=O)[nH]c4=O)CC3O)C(O)C2O)c(=O)n1 (stereo unspecified)	-4	/	53*	0	/
Cc1noc(C)c1NC(=O)N(C)C[C@H]1OCCCC[C@@H](C)Oc2ccc(NC(=O)c3ccncc3)cc2C(=O)N([C@H](C)CO)C[C@@H]1C	/	-2	/	/	/
Cc1ccc(S(=O)(=O)NC(C(=O)Oc2ccc3ccc(=O)oc3c2)c2ccccc2)cc1 (stereo unspecified)	+	9	1	25	-11
CN1C(=O)c2cc(NC(=O)C3CCOCC3)ccc2OC[C@H]2O[C@H](CC(=O)NCC3CCCCC3)CC[C@@H]21	/	1	/	/	/
COc1ccc(Cl)cc1-n1c(N)c(C(N)=O)sc1=S	1	-3	-3	37*	0
COc1cc(C2Nc3ccc4ccccc4c3C3=C2C(=O)CC(C)(C)C3)ccc1OC(C)C(=O)O (stereo unspecified)	183*	1	-3	4	6
O=C(Cc1ccncc1)NCC[C@H]1CC[C@@H](NC(=O)Nc2ccc(F)cc2)[C@@H](CO)O1	/	-4	/	/	/
C/C(=N/NC(=O)c1ccncc1)c1cc2ccc(O)cc2oc1=O	+	/	2	10	9
O=C(O)c1ccc(Nc2nc(-c3cccnc3)cs2)cc1O	-2	0	1	43*	-6
CCCOc1ccc2cc(-c3ccccn3)c(=O)oc2c1	+	-1	-3	14	9
C[C@H]1CN([C@@H](C)CO)C(=O)c2cc(C#CC3CC3)cnc2O[C@@H]1CN(C)Cc1cccc(C(=O)O)c1	/	1	/	/	/
c1ccc(C(c2nnnn2C2CCCCC2)N2CCc3ccccc3C2)nc1 (stereo unspecified)	69*	0	-2	2	-27
COc1ccc(S(=O)(=O)N2C[C@@H](O)COC[C@@H]3O[C@@H](CC(=O)N[C@H]4CCN(Cc5ccccc5)C4)CC[C@H]32)cc1	/	1	/	/	/
O=C(Nc1ccc(Cl)cc1)NC1CCCCNC1=O (stereo unspecified)	-3	-1	0	6	-1
CN(C(=O)NC(=O)C1=C(N2CCOCC2)/C(=C/c2ccccc2)CC1)S(C)(=O)=O	114*	0	-2	29	0
Cn1c(-c2ccc(Cl)cc2)ccc(C#N)c1=O	4	/	0	24	1
CN1c2ccccc2C(O)=C(C(=S)Nc2ccc(F)c(Cl)c2)S1(=O)=O	10	4	3	31*	-2
Cc1c(/C=N/Nc2nc3ccccc3[nH]2)c2ccccc2n1C	1	7	1	32*	31
COCCNC(=O)C[C@@H]1C[C@@H]2c3cc(NC(=O)C4CCC4)ccc3O[C@@H]2[C@H](CO)O1	/	1	/	/	/
